Most compounds without a hit are left out; they make up all but 4% or so of the library.
NALP1 yeast inh – inhibitors of NALP1 inflammasome in yeast | S. cerevisiae NALP1/ASC/caspase-1 growth, X-gal OD620, 72 h | inhibition, % at 10 µM | actives 0.61% (n = 280,000); in the data active = inhibition mostly above about 24%, no sharp cut-off; inactive = mostly below about 32%
NALP3 yeast inh – NALP3 inhibition in yeast; Yeast reconstituted NLRP3/ASC/caspase-1, beta-gal luminescence, 24 h; actives 0.39% (n = 330,000); inhibition, % at 10 µM; AID 2825;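 active = inhibition of 50% or more; inactive = inhibition below 50%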;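 note: plate controls were induced DMSO wells for no effect and uninduced yeast grown without galactose for full effect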
tim23-1 inh – inhibits growth of tim23-1 mutant yeast; S. cerevisiae tim23-1 growth, BacTiter-Glo luminescence, 24 h; inhibition, % at 20 µM; actives 1.3% (n = 330,000);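 active = growth inhibition of the mutant yeast at or above 50%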;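 note: temperature-sensitive mutant grown at 25 °C; plate controls were DMSO-treated mutant yeast for no effect and medium wells lacking yeast for full effect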
tim10-1 inh – growth inhibitors of tim10-1 mutant yeast; inhibition, % at 20 µM; AID 463190; actives 2.2% (n = 330,000); S. cerevisiae tim10-1 ts strain growth, BacTiter-Glo, 24 h;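 active = inhibition of at least 40%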;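 note: mutant grown at 25 °C; 0% = DMSO wells with yeast and 100% = wells holding no yeast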
TIM10 inh – inhibits growth of TIM10 yeast strain; inhibition, % at 10 µM; actives 1.4% (n = 330,000); S. cerevisiae TIM10 strain growth, BacTiter-Glo luminescence, 24 h;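 active = inhibition of 40% or more at the single tested concentration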;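 note: wild-type TIM10 isogenic control strain grown at permissive 25 °C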
NALP3 confirm – confirmation of NALP3 inhibitors in yeast; shares compounds with NALP3 yeast inh; yeast expressing human NALP3, luminescence; inhibition, % at 10 µM; actives 81% (n = 1,300); in the data active = inhibition above about 48%
An asterisk follows results filed as active.

`CN(C)c1ccc(/C=C/[N+](=O)[O-])cc1` gave NALP1 yeast inh 80*, NALP3 yeast inh 11, tim23-1 inh 46, tim10-1 inh 12 and TIM10 inh 2.
Screening CC1=NOC2(C)Nc3ncnn3C(c3ccccc3)C12 (stereo not drawn) returned NALP1 yeast inh 36*, NALP3 yeast inh 12, tim23-1 inh 3, tim10-1 inh -1 and TIM10 inh -15.
For C/C(=C\c1ccc(N(C)C)cc1)[N+](=O)[O-] the results were NALP1 yeast inh 15, NALP3 yeast inh 26, tim23-1 inh 45, tim10-1 inh 11 and TIM10 inh 2.
`CCc1ccc(CN2CCN(Cc3cc(Br)ccc3O)CC2)cc1` gave NALP1 yeast inh 24, NALP3 yeast inh -3, tim23-1 inh 13, tim10-1 inh 24 and TIM10 inh 24.
C[C@]12CCC(=O)C=C1CCC1C2CC[C@@]2(C)C1CC[C@]2(C)O (stereo partly drawn) was read as NALP3 yeast inh 32, tim23-1 inh 30, tim10-1 inh -27 and TIM10 inh -1.
`CNC(=O)OCc1n(C)cc[n+]1C` gave NALP1 yeast inh 21, NALP3 yeast inh -3, tim23-1 inh 12, tim10-1 inh 4 and TIM10 inh -8.
Screening Cc1ccc(C)c(Cn2c(C(=O)O)c(C=O)c3ccccc32)c1 returned NALP1 yeast inh 28*, NALP3 yeast inh 1, tim23-1 inh 21, tim10-1 inh -6 and TIM10 inh 0.
Screening COc1ccc(NC2=NC(C)(C)CS2)cc1 returned NALP1 yeast inh -13, NALP3 yeast inh -5, tim23-1 inh 14, tim10-1 inh 6 and TIM10 inh 5.
For C[C@]12CC[C@H](O)C[C@H]1CC[C@@H]1[C@@H]2CC[C@]2(C)[C@@H](C3=CC(=O)OC3)CC[C@]12O the results were NALP3 yeast inh 28, tim23-1 inh 13, tim10-1 inh 0 and TIM10 inh 6.
`O=C(c1ccccc1)C(CN1CCCC1)c1ccccc1` (stereo not drawn) gave NALP1 yeast inh 94*.
`Nc1c2c(nc3sc4c(c13)CCCC4)CCCCC2` gave NALP1 yeast inh 54*, NALP3 yeast inh 47, tim23-1 inh 19, tim10-1 inh -12 and TIM10 inh 4.
For COC(=O)CCCC(NC(=S)N1CC2C[C@@H](C1)Cn1c2cccc1=O)C(=O)OC (stereo partly drawn) the results were NALP1 yeast inh 4, NALP3 yeast inh 11, tim23-1 inh 12, tim10-1 inh -2 and TIM10 inh 8.
`C[C@]12CCC3C(CC[C@H]4C[C@@H](O)CC[C@]34C)[C@H]1C=CC2=O` (stereo partly drawn) gave NALP3 yeast inh 55*, tim23-1 inh 37, tim10-1 inh 17, TIM10 inh 13 and NALP3 confirm 60*.
Screening CC1(O)CCN2C(=O)CCc3cccc1c32 (stereo not drawn) returned NALP3 yeast inh 3, tim23-1 inh -1, tim10-1 inh -2 and TIM10 inh 3.
Screening C[C@]12CC[C@H](OC(=O)CCC(=O)O)CC1=CCC1C2CC[C@@]2(C)C1CC[C@@H]2OC(=O)CCC(=O)O (stereo partly drawn) returned NALP3 yeast inh 37, tim23-1 inh 21, tim10-1 inh -3 and TIM10 inh -6.
Screening CCN(c1ccc(C(O)(C(=O)OC)C(F)(F)F)cc1)S(=O)(=O)c1ccc(C)cc1 (stereo not drawn) returned NALP1 yeast inh 2, NALP3 yeast inh 5, tim23-1 inh 25, tim10-1 inh 11 and TIM10 inh 12.
CC12CCC3C(CC=C4CC(O)CCC43C)C1C/C(=C\N1CCCC1)C2=O (stereo not drawn) was read as NALP1 yeast inh 27, NALP3 yeast inh 59*, tim23-1 inh 7, tim10-1 inh 0, TIM10 inh -24 and NALP3 confirm 43.
